Screening data as filed in PubChem.
GALK inhibitor = galactokinase (human) inhibition | P51570 | Purified GALK, Kinase-Glo residual ATP luminescence | Potency, µM (top dose mostly 57.5 µM), hits mostly inhibitors | 270,000 compounds, 0.007% hits | AID 1868
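Compounds were pin-transferred into ATP buffer (35 uM final), then GALK plus galactose (5 nM, 100 uM final) was added. After 1 h at room temperature, Kinase-Glo Plus was added and luminescence read after 10 min.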
NPSR antag = neuropeptide S receptor (human) antagonism, cAMP; Potency, µM (series often up to 38.3 µM), actives largely listed as inhibitors; 220,000 compounds, 1% hits; Q6W5P4; CHO-NPSR cells, cAMP TR-FRET, antagonist mode; AID 1461; also: nearly all actives have a fitted effect of over 50% in size
TrxR1 substrate = substrates of rat thioredoxin reductase 1. 390,000 compounds, 0.01% hits. Potency, µM (series often up to 114 µM). purified TrxR1 substrate turnover, NADPH consumption readout; also: nearly all actives have a fitted effect of over 50% in size
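Rat TrxR1, dispensed at 90 nM, was prereduced with 400 uM NADPH (final) for 5 min at ~22 deg C, then incubated with compound 15 min before 400 uM selenite. A first-read NADPH fluorescence drop versus no-compound background flagged substrates.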
TrxR1 inh-1 = rat TrxR1 inhibition. O89049. recombinant rTrxR1, NADPH fluorescence consumption, selenite substrate. Potency, µM (titrated, usually from 114 µM), most hits filed as inhibitors. 390,000 compounds, 1% hits; also: nearly all actives have a fitted effect of over 65% in size
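Rat TrxR1 (90 nM in the dispensed reagent) was pre-reduced with 400 uM NADPH for 5 min at room temperature, then incubated with compound for 15 min. After 400 uM selenite was added, NADPH fluorescence (Ex 340/Em 450 nm) was followed for 8 min.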
TRb SRC2 Alpha = confirmation of human TRb-SRC2 interaction inhibitors; AlphaScreen TRb LBD-SRC2 peptide binding, luminescence; 30 compounds, 50% hits; shares compounds with TrxR1 inh-1; Potency, µM; calls by dose curve
HepG2 tox = reduces HepG2 viability in TRb-SRC2 counter-screen; shares compounds with TrxR1 inh-1; HepG2 viability, ATP luminescence (CellTiter-Glo), 72 h; Potency, µM; 40 compounds, 50% hits; AID 2447; calls by dose curve
AR-SRC2 inh = AR-SRC2 (human) interaction inhibition, selectivity. shares compounds with TrxR1 inh-1. AR-LBD Tx-SRC2-3 fluorescence polarization, 3 h. calls only. 25 tested, under 10 active. AID 2448; call rule not given here
PPARg DRIP2 FP = disrupts human PPARgamma binding to DRIP-2 peptide; shares compounds with TrxR1 inh-1; PPARg LBD / Texas Red DRIP-2 peptide, fluorescence polarization, 3 h; Potency, µM; 25 tested, under 10 active; AID 2449; calls by dose curve
Target sequence (P37231 whole entry, looked up, the tested form may be a part): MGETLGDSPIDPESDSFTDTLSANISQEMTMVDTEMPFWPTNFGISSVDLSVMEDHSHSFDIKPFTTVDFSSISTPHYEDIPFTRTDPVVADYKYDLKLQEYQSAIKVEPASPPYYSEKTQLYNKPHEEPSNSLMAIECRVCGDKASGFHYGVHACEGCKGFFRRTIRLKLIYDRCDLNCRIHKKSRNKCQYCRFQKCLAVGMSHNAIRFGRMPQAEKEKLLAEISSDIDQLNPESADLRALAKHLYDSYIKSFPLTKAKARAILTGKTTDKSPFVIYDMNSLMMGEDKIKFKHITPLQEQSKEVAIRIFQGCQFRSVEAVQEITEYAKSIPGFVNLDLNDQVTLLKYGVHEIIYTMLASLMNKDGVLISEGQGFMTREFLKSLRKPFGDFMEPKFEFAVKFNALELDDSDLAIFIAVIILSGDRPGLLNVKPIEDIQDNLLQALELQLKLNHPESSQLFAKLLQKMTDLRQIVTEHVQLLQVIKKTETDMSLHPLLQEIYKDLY
VDR SRC2 FP = disrupts human vitamin D receptor binding to SRC2 peptide; shares compounds with TrxR1 inh-1; 25 tested, under 10 active; VDR LBD/SRC2-3 peptide, fluorescence polarization, 3 h; AID 2455; Potency, µM; calls by dose curve
TRb SRC2 FluoFP = disrupts human TRb binding to fluorescein-SRC2 peptide. shares compounds with TrxR1 inh-1. TRb LBD / fluorescein-SRC2 peptide, fluorescence polarization. Potency, µM. 20 tested, under 10 active. AID 2487; call rule not given here
GR inh = inhibits human glutathione reductase in TrxR1 counterassay. 55 tested, under 10 active. purified GR, DTNB reduction absorbance 405 nm kinetic. activity change, negative = inhibition, % at 57.1 µM. shares compounds with TrxR1 inh-1
TrxR1 inh-2 = rat TrxR1 inhibition, primary screen retest; shares compounds with TrxR1 inh-1; recombinant TrxR1, NADPH fluorescence consumption, selenite substrate; Potency, µM, hits mostly inhibitors; 55 compounds, 50% hits; AID 652023
TrxR1 insulin = TrxR1 inhibition in insulin mechanism assay | shares compounds with TrxR1 inh-1 | TrxR1 Trx-coupled insulin reduction, NADPH absorbance 340 nm | Potency, µM | 55 compounds, 20% hits;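 active = compounds with a measured potency under 100 micromolar; inconclusive = filed, but no rule given; inactive = potency at or above that, or unmeasurable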
TrxR1 inh-3 = rat thioredoxin reductase 1 inhibition, DTNB assay; 55 compounds, 90% hits; AID 652256; shares compounds with TrxR1 inh-1; purified TrxR1, DTNB reduction, A412; Potency, µM;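 active = a half-inhibiting concentration could be measured and was below 100 µM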
Large screens that a line does not name were inactive (follow-up assays come after a bar, where shown). Rows were chosen to be rich in hits. Some 1.2% of all compounds tested hit in one or more screens of this group. Unless noted, calls follow the shape of the dose curve; as a rule, active = well fitted curve in the direction sought with a large enough effect; inconclusive = small, poorly fitted or top-dose-only effect, or another doubt; inactive = no such curve, though single readings can be large; an effect the other way counts as inactive or inconclusive.

COc1ccc(-n2cc(C(=O)NCc3ccccc3Cl)c3ccccc3c2=O)cc1	none (no result: GALK inhibitor, NPSR antag)
O=C(c1ccco1)N1CCc2ccccc21	none
CC(=O)c1cccc(NC(=O)COC(=O)c2ccc(S(C)(=O)=O)c([N+](=O)[O-])c2)c1	TrxR1 inh-1 1.6µM | TRb SRC2 Alpha 87µM | HepG2 tox inconclusive | AR-SRC2 inh inactive | PPARg DRIP2 FP inactive | VDR SRC2 FP 60µM | TRb SRC2 FluoFP inconclusive
Cc1ccc(-c2csc(NC(=O)c3cccc(C)c3)c2C(=O)O)cc1	none (no result: GALK inhibitor, NPSR antag)
COc1ccc([N+](=O)[O-])c(S(=O)(=O)c2ccccc2)n1	NPSR antag inconclusive, TrxR1 inh-1 inconclusive
Cc1cc(C)n(C(C)CC(=O)Nc2cccc(C#N)c2)n1 (stereo unspecified)	none (no result: GALK inhibitor, NPSR antag)
COc1ccc(CN2CC[C@H]3C=CC[C@@H](C(=O)Nc4ccc(Cl)cc4Cl)[C@H]3C2=O)cc1OC	none (no result: GALK inhibitor, NPSR antag)
CC(=O)c1cccc(NC(=O)C(C)OC(=O)c2ccc(S(C)(=O)=O)c([N+](=O)[O-])c2)c1 (stereo unspecified)	TrxR1 inh-1 7.1µM (no result: GALK inhibitor, NPSR antag) | TRb SRC2 Alpha 40µM | HepG2 tox inconclusive | AR-SRC2 inh inactive | PPARg DRIP2 FP inconclusive | VDR SRC2 FP inconclusive | TRb SRC2 FluoFP 62µM
C/C=C\C=C\C(=O)Nc1cccc(C2=NOC3(C2)C[C@@H](C(N)=O)N(C(=O)C(c2ccccc2)c2ccccc2)C3)c1 (stereo partly specified)	TrxR1 inh-1 13µM | TrxR1 insulin inactive | TrxR1 inh-3 inactive
CC(C)(C)c1cc(CN2CCN(CCO)CC2)cc(C(C)(C)C)c1O	TrxR1 inh-1 7.9µM | GR inh inactive | TrxR1 inh-2 inconclusive | TrxR1 insulin inactive | TrxR1 inh-3 1.3µM
COc1ccc([N+](=O)[O-])c(S(=O)(=O)c2ccc(Cl)cc2)n1	NPSR antag inconclusive, TrxR1 inh-1 0.5µM | GR inh inactive | TrxR1 inh-2 0.13 | TrxR1 insulin 26µM | TrxR1 inh-3 0.041µM
Cc1ccc(NC(=O)CCN2C(=O)c3ccccc3Sc3ncccc32)cc1	TrxR1 inh-1 11µM (no result: NPSR antag) | GR inh inactive | TrxR1 inh-2 9.5 | TrxR1 insulin inactive | TrxR1 inh-3 inactive
CCc1ccc2c(c1)NC(c1cccnc1)=NC(c1ccc(C(C)(C)C)cc1)=N2	none (no result: GALK inhibitor, NPSR antag)
CS(=O)(=O)c1ccc(C(=O)OCC(=O)Nc2cc(C(F)(F)F)ccc2Cl)cc1[N+](=O)[O-]	TrxR1 inh-1 8.9µM (no result: GALK inhibitor, NPSR antag) | TRb SRC2 Alpha 17µM | HepG2 tox 17µM | AR-SRC2 inh inactive | PPARg DRIP2 FP inactive | VDR SRC2 FP inconclusive | TRb SRC2 FluoFP inactive
CC(C)(C)n1ncc2c(=O)n(Cc3c(F)cc(Cl)cc3F)cnc21	none (no result: GALK inhibitor, NPSR antag)
Cc1ccccc1NC(=O)COC(=O)c1ccc(S(C)(=O)=O)c([N+](=O)[O-])c1	TrxR1 inh-1 2.5µM | TRb SRC2 Alpha 28µM | HepG2 tox inconclusive | AR-SRC2 inh inactive | PPARg DRIP2 FP inactive | VDR SRC2 FP inactive | TRb SRC2 FluoFP inactive
CS(=O)(=O)c1ccc(C(=O)OCC(=O)Nc2ccc(OC(F)(F)F)cc2)cc1[N+](=O)[O-]	TrxR1 inh-1 3.5µM (no result: GALK inhibitor, NPSR antag) | TRb SRC2 Alpha 17µM | HepG2 tox inactive | AR-SRC2 inh inactive | PPARg DRIP2 FP inactive | VDR SRC2 FP inactive | TRb SRC2 FluoFP inactive
CC(C)(C)NC(=O)C(c1ccncc1)N(C(=O)Cn1nnc(-c2ccc(F)cc2)n1)c1ccccc1F (stereo unspecified)	none
CCN1C(=O)/C(=C\C=C2/C=CC=CN2CC)SC1=S	TrxR1 inh-1 inconclusive
